Our source for the outcome and AC50 values is PubChem BioAssay (EPA / NIEHS).

A short description of assay [1]: ATG_E_Box_CIS: Attagene CIS-FACTORIAL HepG2 Assay for human Enhancer Box (E-box) (AID 2282936). The settings on record: HepG2 E-box cis-reporter transcription, actives raise or lower the signal. The gist of the method: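 DMSO served as negative control and baseline for bidirectional fitting. Human hepatoma HepG2 cells, transiently transfected with cis-reporter constructs, were dosed 24 h; reporter mRNA read by RT-PCR and capillary electrophoresis.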

A short description of assay [2]: ATG_M_61_CIS: Attagene CIS-FACTORIAL HepG2 Assay for M61 Transcription Factor (Internal Marker) (AID 2282937). The note with it: HepG2 Attagene CIS-FACTORIAL M61 internal marker reporter; actives raise or lower the signal. Put shortly: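 Endogenous transcription factor activity in HepG2 is read through transiently transfected cis-element reporter units. After 24 h dosing, RNA undergoes reverse transcription, PCR and primer extension with 6-FAM before capillary electrophoresis; DMSO-referenced bidirectional fit.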

A short description of assay [3]: ATG_EGR_CIS: Attagene CIS-FACTORIAL HepG2 Assay for human Early Growth Response 1 (EGR1) (AID 2282938). The settings on record: HepG2 Attagene CIS-FACTORIAL EGR reporter mRNA; actives raise or lower the signal. The gist of the method:
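Activity is taken as induction or loss of reporter mRNA versus DMSO, fitted bidirectionally. Transcripts from cis-regulated reporter units in transiently transfected HepG2 were measured after 24 h by RT-PCR with capillary electrophoresis.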

The nature of assay [4]: ATG_M_19_CIS: Attagene CIS-FACTORIAL HepG2 Assay for M19 Transcription Factor (Internal Marker) (AID 2282939). The settings on record: HepG2 Attagene CIS-FACTORIAL M19 internal marker reporter; actives raise or lower the signal. Put shortly: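 Chemical-treated HepG2 (24 h) with MRTU constructs; reporter transcripts detected by fluorescent RT-PCR fragment analysis on capillary electrophoresis. Internal background marker, DMSO as baseline.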

Assay [5] is described as follows: ATG_ERE_CIS: Attagene CIS-FACTORIAL HepG2 Assay for Estrogen Response Element (ERE) (AID 2282940). The settings on record: HepG2 ERE cis-reporter, Attagene RNA transcript; actives raise or lower the signal. Put shortly:
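Human liver cells (HepG2) bearing transiently transfected, promoter-regulated reporter units were exposed 24 h. Reporter mRNA induction was detected by capillary electrophoresis of labelled RT-PCR products and fitted bidirectionally to DMSO.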

Assay [6] in a line: ATG_Ets_CIS: Attagene CIS-FACTORIAL HepG2 Assay for human Erythroblast Transformation Specific (ETS) (AID 2282941). The note with it: HepG2 ETS cis-reporter transcription, actives raise or lower the signal. Put shortly: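 Human HepG2 hepatoma cells were transiently transfected with promoter-driven reporter constructs and treated for 24 hours. Reporter transcripts were quantified by RT-PCR with fluorescent primer extension; bidirectional curve fitting used DMSO as reference.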

Assay [7] addresses Hepatocyte nuclear factor 3-beta (Homo sapiens) (UniProt Q9Y261). The assay can be described thus: ATG_FoxA2_CIS: Attagene CIS-FACTORIAL HepG2 Assay for human Forkhead box A2 (FOXA2) (AID 2282942). The settings on record: HepG2 cis-reporter transcription factor activity, 24 h; actives raise or lower the signal. The gist of the method: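 Reporter transcript induction is measured by fluorescence after capillary electrophoresis of RT-PCR products from HepG2 cells exposed 24 h. Cis-regulated reporter units report endogenous factor activity; curves fitted both directions against DMSO.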

Assay [8] can be described thus: ATG_FoxO_CIS: Attagene CIS-FACTORIAL HepG2 Assay for human Forkhead box O (FoxO) (AID 2282943). The note with it: HepG2 Attagene cis-reporter, FoxO element, mRNA; actives raise or lower the signal. Put shortly: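 HepG2, transient MRTU transfection (cis element, endogenous TFs). Dose 24 h. TriZol RNA → oligo(dT) RT → PCR → 6-FAM primer extension → HpaI cut → CE. Gain/loss vs DMSO.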

Assay [9] in a line: ATG_GATA_CIS: Attagene CIS-FACTORIAL HepG2 Assay for human GATA Binding Protein (AID 2282944). The note with it: HepG2 GATA cis-element reporter, Attagene multiplex mRNA; actives raise or lower the signal. The gist of the method:
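Transfected cis-reporter HepG2 cells were treated with chemicals for 24 hours. Total RNA was then converted to cDNA, amplified with reporter-specific primers and analysed by fluorescent capillary electrophoresis, using DMSO-treated wells as baseline.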

Assay [10] can be described thus: ATG_GLI_CIS: Attagene CIS-FACTORIAL HepG2 Assay for human Zinc Finger Protein GLI1 (AID 2282945). The note with it: HepG2, Attagene cis-factorial reporter mRNA, GLI element; actives raise or lower the signal. The gist of the method: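 Bidirectional curve fits relative to DMSO, using reporter mRNA levels from RT-PCR plus capillary electrophoresis. Cells were HepG2 transiently carrying cis-regulated reporter constructs, harvested 24 h after dosing.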

Assay [11] deals with Bile acid receptor (Homo sapiens) (UniProt Q96RI1). The assay can be described thus: ATG_IR1_CIS: Attagene CIS-FACTORIAL HepG2 Assay for human Nuclear Receptor Subfamily 1 Group H Member 4 (NR1H4), IR1 submotif (AID 2282946). The note with it: IR1 reporter transcription, actives raise or lower the signal. Put shortly:
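Cells (human HepG2) carry transiently transfected cis-promoter reporter transcription units. Compounds are incubated 24 h, total RNA is reverse-transcribed and amplified, and labelled fragments are resolved by capillary electrophoresis. Curves use DMSO as baseline.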

Assay [12] is described as follows: ATG_GRE_CIS: Attagene CIS-FACTORIAL HepG2 Assay for human Glucocorticoid Response Elements (GRE) (AID 2282947). The settings on record: HepG2 GRE cis-reporter, Attagene multiplex mRNA; actives raise or lower the signal. Put shortly:
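Assay uses human hepatoma HepG2 cells transfected with cis-promoter reporter units, exposed 24 h. mRNA from reporters detected by RT-PCR plus capillary electrophoresis; DMSO serves as negative control and baseline.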

A short description of assay [13]: ATG_ISRE_CIS: Attagene CIS-FACTORIAL HepG2 Assay for human Interferon Regulatory Factor 1 (IRF1) binding to an Interferon-Stimulated Response Element (ISRE) (AID 2282948). The note with it: HepG2 ISRE cis-reporter (Attagene), mRNA transcription readout; actives raise or lower the signal. The gist of the method: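 Cell-based cis-reporter assay; HepG2; 24 h exposure; reporter mRNA by RT-PCR plus capillary electrophoresis fluorescence; activity in either direction scored relative to DMSO.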

The nature of assay [14]: ATG_M_32_CIS: Attagene CIS-FACTORIAL HepG2 Assay for M32 Transcription Factor (Internal Marker) (AID 2282949).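 Note: background control marker of the multiplexed CIS panel rather than a real target.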 The settings on record: HepG2 Attagene cis-factorial M32 reporter, mRNA; actives raise or lower the signal. The gist of the method:
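Internal background marker read-out: RT-PCR/capillary electrophoresis fluorescence of reporter transcripts from transiently transfected HepG2 cells after 24 h chemical exposure. Activity fitted bidirectionally relative to DMSO negative control.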

Assay [15] in a line: ATG_M_06_CIS: Attagene CIS-FACTORIAL HepG2 Assay for M06 Transcription Factor (Internal Marker) (AID 2282950). The settings on record: HepG2 Attagene CIS-FACTORIAL M06 internal marker reporter; actives raise or lower the signal. Put shortly: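 Cells (HepG2, transiently carrying cis-driven reporter units) receive chemical for 24 h before RNA isolation. Reporter cDNA is PCR-amplified, FAM-labelled by primer extension, HpaI-digested and sized on a capillary analyser.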

The target in assay [16] is Hypoxia-inducible factor 1-alpha (Homo sapiens) (UniProt Q16665). The assay can be described thus: ATG_HIF1a_CIS: Attagene CIS-FACTORIAL HepG2 Assay for human Hypoxia Inducible Factor 1 (HIF1A) (AID 2282951). The settings on record: HepG2 Attagene cis-factorial HIF1a reporter transcription; actives raise or lower the signal. The gist of the method: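 Fluorescence intensity of capillary-separated, 6-FAM-labelled reporter amplicons gives mRNA induction in HepG2 cells carrying transfected cis-promoter reporter units; cells exposed 24 h, responses fitted up or down from DMSO.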

For assay [17], the target named is Hepatocyte nuclear factor 6 (Homo sapiens) (UniProt Q9UBC0). The assay can be described thus: ATG_HNF6_CIS: Attagene CIS-FACTORIAL HepG2 Assay for human Hepatocyte Nuclear Factor 6 (HNF6) (AID 2282952). The note with it: HepG2 Attagene cis-factorial HNF6 reporter transcription; actives raise or lower the signal. Put shortly:
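Reporter mRNA induction or loss in HepG2 after 24 h exposure; transient cis-MRTU transfection; fragments quantified by capillary electrophoresis; bidirectional analysis, DMSO as negative control.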

Assay [18] concerns the target Heat shock factor protein 1 (Homo sapiens) (UniProt Q00613). The assay can be described thus: ATG_HSE_CIS: Attagene CIS-FACTORIAL HepG2 Assay for human Heat Shock Transcription Factor 1 (HSE) (AID 2282953). The settings on record: HepG2 HSE cis-reporter, Attagene RNA transcription; actives raise or lower the signal. The gist of the method: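 Liver-derived HepG2 cells carry transiently introduced multiple reporter units governed by cis promoters. Reporter RNA measured 24 h post-dose through reverse transcription, PCR amplification, fluorescent labelling and capillary electrophoresis, normalised to DMSO.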

The nature of assay [19]: ATG_MRE_CIS: Attagene CIS-FACTORIAL HepG2 Assay for human Metal Responsive Element (MRE) (AID 2282954). The settings on record: HepG2 MRE cis-reporter transcription, Attagene multiplex; actives raise or lower the signal. Put shortly:
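After a 24 h chemical exposure, transiently transfected HepG2 cells yield RNA whose reporter sequences are amplified, FAM-labelled and sized by capillary electrophoresis. Curves are fitted bidirectionally relative to DMSO.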

Assay [20] can be described thus: ATG_PBREM_CIS: Attagene CIS-FACTORIAL HepG2 Assay for human Phenobarbital-responsive Enhancer Module (PBREM) (AID 2282955). The note with it: HepG2 PBREM cis-reporter, Attagene multiplexed transcription; actives raise or lower the signal. The gist of the method:
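Cells were transfected with cis-element reporter units and treated for 24 h, after which RNA was extracted and reporter transcripts measured by RT-PCR and capillary electrophoresis.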

Values joined by “and” are separate entries in the source; they are usually repeats but may differ in a detail not shown here. Equal values may be shown once. A structure can be active in one record and inactive in another. Active and inactive are the calls of the source. Rule for the calls: active = hit-call score of the fitted dose curve at least 0.9, where 1 is the maximum; inactive = score below 0.9.

Sequence of Bile acid receptor (Homo sapiens) (Q96RI1 whole entry, looked up, the tested form may be a part): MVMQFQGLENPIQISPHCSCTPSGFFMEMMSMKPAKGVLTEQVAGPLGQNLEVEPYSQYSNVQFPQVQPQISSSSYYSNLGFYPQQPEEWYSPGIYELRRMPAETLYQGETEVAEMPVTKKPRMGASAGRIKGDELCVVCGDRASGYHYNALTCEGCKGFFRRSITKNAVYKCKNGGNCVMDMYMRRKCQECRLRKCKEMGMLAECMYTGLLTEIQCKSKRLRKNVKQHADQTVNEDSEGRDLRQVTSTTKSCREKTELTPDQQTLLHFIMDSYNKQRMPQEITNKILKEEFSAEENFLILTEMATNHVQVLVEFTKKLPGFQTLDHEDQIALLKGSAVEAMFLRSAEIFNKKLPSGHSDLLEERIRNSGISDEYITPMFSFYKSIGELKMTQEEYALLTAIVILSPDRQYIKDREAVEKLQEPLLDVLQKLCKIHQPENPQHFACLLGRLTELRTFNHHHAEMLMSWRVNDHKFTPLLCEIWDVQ
Sequence of Hypoxia-inducible factor 1-alpha (Homo sapiens) (Q16665 whole entry, looked up): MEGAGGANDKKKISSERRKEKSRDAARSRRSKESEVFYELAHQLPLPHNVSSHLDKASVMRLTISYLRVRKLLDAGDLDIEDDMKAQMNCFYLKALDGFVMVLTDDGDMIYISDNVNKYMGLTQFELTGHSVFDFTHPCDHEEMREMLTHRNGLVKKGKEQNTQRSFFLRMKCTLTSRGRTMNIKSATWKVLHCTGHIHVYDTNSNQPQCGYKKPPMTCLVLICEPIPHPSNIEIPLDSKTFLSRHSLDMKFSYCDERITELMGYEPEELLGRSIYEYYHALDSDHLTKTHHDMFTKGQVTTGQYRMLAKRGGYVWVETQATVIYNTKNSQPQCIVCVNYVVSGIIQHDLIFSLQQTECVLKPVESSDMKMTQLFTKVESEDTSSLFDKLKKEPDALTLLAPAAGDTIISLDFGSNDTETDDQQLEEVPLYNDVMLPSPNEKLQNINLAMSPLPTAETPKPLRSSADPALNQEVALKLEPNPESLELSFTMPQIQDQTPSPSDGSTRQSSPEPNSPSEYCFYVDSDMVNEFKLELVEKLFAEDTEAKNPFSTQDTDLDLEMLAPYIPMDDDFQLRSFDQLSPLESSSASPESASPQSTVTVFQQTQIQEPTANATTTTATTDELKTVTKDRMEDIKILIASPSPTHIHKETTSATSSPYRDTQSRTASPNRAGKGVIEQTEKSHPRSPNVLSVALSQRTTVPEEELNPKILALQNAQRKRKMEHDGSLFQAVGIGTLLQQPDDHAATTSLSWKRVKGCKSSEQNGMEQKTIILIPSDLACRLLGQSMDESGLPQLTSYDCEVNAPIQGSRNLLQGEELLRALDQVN
Sequence of Heat shock factor protein 1 (Homo sapiens) (Q00613 whole entry, looked up): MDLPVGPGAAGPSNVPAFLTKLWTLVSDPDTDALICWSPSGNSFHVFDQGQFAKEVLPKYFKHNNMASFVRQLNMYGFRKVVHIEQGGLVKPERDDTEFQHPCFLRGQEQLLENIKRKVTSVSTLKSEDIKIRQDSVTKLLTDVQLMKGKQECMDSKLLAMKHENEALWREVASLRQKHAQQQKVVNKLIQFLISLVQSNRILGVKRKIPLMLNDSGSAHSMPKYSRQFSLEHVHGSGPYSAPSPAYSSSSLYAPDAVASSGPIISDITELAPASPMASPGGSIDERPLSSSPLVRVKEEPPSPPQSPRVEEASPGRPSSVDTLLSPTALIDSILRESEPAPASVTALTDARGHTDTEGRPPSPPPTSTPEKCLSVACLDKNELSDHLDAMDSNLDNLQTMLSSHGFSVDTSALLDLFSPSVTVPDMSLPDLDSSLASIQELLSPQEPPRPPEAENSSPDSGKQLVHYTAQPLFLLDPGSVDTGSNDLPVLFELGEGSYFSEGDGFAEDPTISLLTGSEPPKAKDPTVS
Sequence of Hepatocyte nuclear factor 3-beta (Homo sapiens) (Q9Y261 whole entry, looked up): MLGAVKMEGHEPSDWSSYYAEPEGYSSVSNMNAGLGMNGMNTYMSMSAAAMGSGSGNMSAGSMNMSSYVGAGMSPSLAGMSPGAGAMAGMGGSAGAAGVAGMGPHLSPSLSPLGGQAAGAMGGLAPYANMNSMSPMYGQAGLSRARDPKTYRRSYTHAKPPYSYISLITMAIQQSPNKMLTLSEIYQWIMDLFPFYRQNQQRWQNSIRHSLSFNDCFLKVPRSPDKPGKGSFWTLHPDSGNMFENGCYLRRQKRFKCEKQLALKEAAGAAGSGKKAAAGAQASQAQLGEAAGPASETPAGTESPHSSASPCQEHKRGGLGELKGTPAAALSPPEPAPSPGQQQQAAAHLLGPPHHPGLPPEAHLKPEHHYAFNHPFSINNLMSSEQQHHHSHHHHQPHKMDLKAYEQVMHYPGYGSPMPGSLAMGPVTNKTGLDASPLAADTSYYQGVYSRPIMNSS
Sequence of Hepatocyte nuclear factor 6 (Homo sapiens) (Q9UBC0 whole entry, looked up, the tested form may be a part): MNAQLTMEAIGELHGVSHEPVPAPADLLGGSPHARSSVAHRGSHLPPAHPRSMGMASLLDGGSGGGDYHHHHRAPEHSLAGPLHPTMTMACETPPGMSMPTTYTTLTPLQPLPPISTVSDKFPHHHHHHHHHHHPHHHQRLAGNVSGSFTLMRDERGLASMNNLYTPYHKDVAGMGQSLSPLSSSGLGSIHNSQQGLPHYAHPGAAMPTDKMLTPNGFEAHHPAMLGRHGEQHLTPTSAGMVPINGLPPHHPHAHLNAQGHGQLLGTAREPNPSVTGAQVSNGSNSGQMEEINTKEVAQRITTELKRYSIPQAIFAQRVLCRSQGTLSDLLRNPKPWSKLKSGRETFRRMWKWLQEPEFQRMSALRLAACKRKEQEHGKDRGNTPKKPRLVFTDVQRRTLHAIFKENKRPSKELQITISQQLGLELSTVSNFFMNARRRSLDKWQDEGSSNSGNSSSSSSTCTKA

Turning to `CC1=CC(=O)/C(=C(/C)O)C(=O)O1`, the result in [1], in [2], in assay [3], in assay [4], in [5] and in assay [6] was inactive. Also, the molecule was called inactive in assay [7], in assay [8], in assay [9], in assay [10], in assay [11] and in assay [12]. The call in assay [13], in [14], in assay [15], in assay [16], in assay [17] and in assay [18] was inactive. Moreover, the outcome in assay [19] and in [20] was inactive.

With `Cc1cc(F)ccc1-c1cc(N2CC[C@@H](O)[C@H]2CO)ncc1N(C)C(=O)C(C)(C)c1cc(C(F)(F)F)cc(C(F)(F)F)c1`, the result in assay [1], in assay [2], in assay [3], in assay [4], in assay [5] and in assay [6] was inactive. Also, the molecule was classed as inactive in [7], in assay [9], in assay [10], in assay [11], in [12] and in [13]. Besides, the call in assay [14], in assay [15], in [16], in assay [17], in assay [18] and in [19] was inactive. Moreover, in [20], the outcome was inactive.

As usually defined, the AC50 is the concentration giving half of the maximal activity seen. As for `CCCCOC(=O)CC(CC(=O)OCCCC)(OC(C)=O)C(=O)OCCCC`, the outcome in [1], in [2], in [3], in assay [4], in [6] and in assay [7] was inactive. Besides, the molecule was classed as inactive in assay [8], in [9], in [10], in assay [11], in assay [12] and in assay [13]. For the same molecule, the outcome in assay [14], in assay [15], in [16], in assay [17], in assay [18] and in assay [20] was inactive. Also, the half-maximal activity concentration (AC50) in assay [13] was 26.7 µM (active); in [19] it was 27.2 µM (active) and 20.7 µM (active); in [20], 26.6 µM (active).

Consider `CC[C@@H]1C[C@H](N(Cc2cc(C(F)(F)F)cc(C(F)(F)F)c2)C(C)=O)c2cc(C(F)(F)F)ccc2N1C(=O)OC(C)C`, for which the outcome in assay [1], in assay [2], in assay [3], in assay [4], in assay [5] and in [6] was inactive. Moreover, the result in assay [7], in assay [9], in [10], in assay [12], in assay [13] and in [14] was inactive. Further, the outcome in [15], in assay [16], in assay [17], in assay [18] and in [19] was inactive. The AC50 in assay [20] was 0.181 µM (active).

As to `Cc1ncc(CO)c(CO)c1O`, the outcome in assay [1], in assay [2], in [3], in assay [4], in assay [6] and in assay [7] was inactive. For the same molecule, the molecule was classed as inactive in [9], in assay [10], in assay [11], in [13], in assay [14] and in assay [15]. The result in assay [17], in [18] and in [19] was inactive.

For the molecule `CC1(C)NC(=O)N(c2ccc([N+](=O)[O-])c(C(F)(F)F)c2)C1=O`, the result in assay [1], in assay [2], in assay [3], in assay [4], in assay [6] and in assay [7] was inactive. Further, the call in assay [9], in assay [10], in [11], in [13], in assay [14] and in assay [15] was inactive. The molecule was called inactive in assay [17], in [18], in assay [19] and in [20].
